Screening data deposited in PubChem by ICCB-Longwood Screening Facility, Harvard Medical School.
Many of the other results were omitted from the sample, so hits are more common in it than they were.
RVFV N-RNA inh – inhibitors of RVFV nucleoprotein–RNA binding, primary screen, biochemical, fluorescence polarization. RVFV N-RNA binding; stronger effect = lower value. hit rate 0.1% among 20,000. % bound, % (test concentration not listed); in the data active means % bound below about 75%
Target sequence (P21700 whole entry, looked up): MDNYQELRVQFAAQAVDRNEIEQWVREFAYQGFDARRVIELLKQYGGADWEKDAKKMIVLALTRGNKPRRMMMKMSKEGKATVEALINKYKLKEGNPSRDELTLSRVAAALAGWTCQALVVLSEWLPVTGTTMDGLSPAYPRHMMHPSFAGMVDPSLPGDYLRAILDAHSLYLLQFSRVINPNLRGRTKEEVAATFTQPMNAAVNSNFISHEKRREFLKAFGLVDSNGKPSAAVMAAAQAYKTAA
Starred values were filed as active, the others as inactive; ! = not confirmed by another sample.

SMILES	RVFV N-RNA inh
O=C1CC(=O)N(c2cccc(F)c2)C(=S)N1	91
O=C(CC1S/C(=N/N=C/c2ccco2)NC1=O)Nc1ccc(Cl)cc1 (centres undefined)	73*
CCCN1CCC2(CC1)C1CN(CCC)CC=C1C(C#N)=C(N)C2(C#N)C#N (centres undefined)	54*
N#CCCN(/N=C/c1ccc(-c2ccc(Br)cc2)o1)C1=NS(=O)(=O)c2ccccc21	94
COc1ccc(P(=O)(CO)c2ccc(OC)cc2)cc1	93
CC(C)CNc1c(Cl)cnn(C)c1=O	99
CCCCc1cc(=O)oc2c(CN(C)C)c(O)ccc12	92
CCNc1nc(NCC)n2c(=S)n(CN3CCOCC3)nc2n1	92
CNC(=O)/C(C#N)=C\c1ccc(Sc2ccccc2)o1	88
O=C(CCCN1CCC2(CC1)C(=O)NCN2c1ccccc1)c1ccc(F)cc1	56*!
O=C(O)c1coc(COCC(F)(F)F)c1	91
CO/N=C1\CC(C)(C)Cc2c(-c3ccn(C(=O)c4cccs4)n3)sc(SC)c21	86
c1ccc(-n2ncc3c(SCCC4OCCO4)ncnc32)cc1	106
Nn1c(SCc2cccnc2)nncc1=O	100
C=CCN=Cc1c(O)[nH]c2ccccc12	94
OCCN=Cc1[nH]c2ccccc2c1O	55*
CN=c1nc(-c2ccccc2)n(-c2ccccc2)s1	50*
COc1cccc(OCCCSC(C)C)c1	96
On1c(-c2ccccc2)cc2ccccc21	94
CCN(CC)CCCC(C)Nc1c2ccc(Cl)cc2nc2ccc(OC)cc12 (centres undefined)	34*
Cc1cc(OCc2nc(-c3ccncc3)no2)c(C)cc1Br	95
Cn1c(=S)n(CN2CCC(C(N)=O)CC2)c2ccccc21	96
NC(=O)CSc1nc2ccc(Cl)cc2[nH]1	100
Cc1ccc(C(=O)Nc2ccc(S(=O)(=O)O)c3cc(S(=O)(=O)O)cc(S(=O)(=O)O)c23)cc1NC(=O)c1cccc(NC(=O)Nc2cccc(C(=O)Nc3cc(C(=O)Nc4ccc(S(=O)(=O)O)c5cc(S(=O)(=O)O)cc(S(=O)(=O)O)c45)ccc3C)c2)c1	6.7*!
CC1=CC(=O)NC2C=CC=CC12 (centres undefined)	100
SMILES	RVFV N-RNA inh
OCC(O)CN=Cc1c(O)[nH]c2ccccc12 (centres undefined)	92
CCOC(OCC)c1ccc(C=C(C#N)C#N)cc1	91
Cc1cccc(NC(=O)c2cccc(C)c2)c1	87
Brc1ccc(-c2nnc3sc(CN4CCc5ccccc54)cn23)cc1	93
O=C(Sc1ccc(Cl)cc1)c1cnc2n(c1=O)CCS2	90
CC1=C(C(=O)OC2CC(C(C)C)CCC2C)C(CC(=O)O)C(=O)N1 (centres undefined)	102
CCC(=O)Nc1ccccc1C(=O)N1CCCCC1	97
CC(C)(C)C(=O)/C=C/c1ccco1	108
CC1=C(C(N)=O)C(c2ccccc2F)NC(=O)N1 (centres undefined)	89
COc1ccccc1C1C(C(=O)c2sc(C)nc2C)=C(O)C(=O)N1CCCN1CCOCC1 (centres undefined)	112
CSc1cccc(C(=O)Nc2sccc2C#N)c1	90
Cn1c(=NC(=O)C2CCCCC2)sc2cc(F)ccc21	91
CN(C(=O)c1ccccc1O)C1CCCCC1	99
Cc1c(C#N)c2ccccc2n1CCOc1cccc2ccccc12	93
COC(=O)C1=C(C)NC(=S)NC1/C=C/c1ccccc1 (centres undefined)	96
COc1ccc2oc(=O)c(-c3cc4c(c(C)n3)c(=O)oc3ccc(OC)cc34)cc2c1	96
CC[C@@]1(O)C(=O)OCc2c1cc1n(c2=O)Cc2cc3c(CN(C)C)c(O)ccc3nc2-1	44*
NC(CO)C(=O)N/N=C/c1ccc(O)c(O)c1O (centres undefined)	51*
COc1ccc(C2c3cccn3CCN2S(=O)(=O)c2ccc(NC(C)=O)cc2)cc1OC (centres undefined)	95
Cc1c(C(=O)O)sc2[nH]c(=S)[nH]c(=O)c12	95
O=C(O)c1ccc(-c2ccccc2)cc1	96
COc1ccc(C)cc1S(=O)(=O)N(C)CC(=O)N1CCN(c2cccc(Cl)c2)CC1	98
Cn1c(=S)n(CN2CCOCC2)c2ccccc21	99
CC1CCN(CCCC(=O)c2ccc(F)cc2)CC1	96
CCc1ccc(C(=O)Nc2ccc(N3CCCC3)cc2)cc1	99
SMILES	RVFV N-RNA inh
O=C1c2cccc3c(Cl)ccc(c23)C(=O)N1c1ccccn1	89
CN(C)C1c2cccc3cccc(c23)C1NS(C)(=O)=O (centres undefined)	97
CCNC(=O)CC1S/C(=N\N=C\c2ccc(C)o2)NC1=O (centres undefined)	95
CC1(C)Cn2c(nnc2-c2ccccc2)S1	92
O=C(O)c1ccc2c3c(cccc13)C(=O)N(c1ccccc1O)C2=O	97
Cc1ccc(S(=O)(=O)N2CCCC2)c(C)c1	94
